molecular target: T1, Aspartate--tRNA(Asp/Asn) ligase (Mycobacterium tuberculosis (strain ATCC 25618 / H37Rv)) (UniProt P9WFW3); experiment: Assay for Asp RNA synthetase-1 from Mycobacterium tuberculosis; format: functional; design: scale not given: in the data most compounds retested in dose-response had high values; details: 30 µM
T1 sequence (whole entry): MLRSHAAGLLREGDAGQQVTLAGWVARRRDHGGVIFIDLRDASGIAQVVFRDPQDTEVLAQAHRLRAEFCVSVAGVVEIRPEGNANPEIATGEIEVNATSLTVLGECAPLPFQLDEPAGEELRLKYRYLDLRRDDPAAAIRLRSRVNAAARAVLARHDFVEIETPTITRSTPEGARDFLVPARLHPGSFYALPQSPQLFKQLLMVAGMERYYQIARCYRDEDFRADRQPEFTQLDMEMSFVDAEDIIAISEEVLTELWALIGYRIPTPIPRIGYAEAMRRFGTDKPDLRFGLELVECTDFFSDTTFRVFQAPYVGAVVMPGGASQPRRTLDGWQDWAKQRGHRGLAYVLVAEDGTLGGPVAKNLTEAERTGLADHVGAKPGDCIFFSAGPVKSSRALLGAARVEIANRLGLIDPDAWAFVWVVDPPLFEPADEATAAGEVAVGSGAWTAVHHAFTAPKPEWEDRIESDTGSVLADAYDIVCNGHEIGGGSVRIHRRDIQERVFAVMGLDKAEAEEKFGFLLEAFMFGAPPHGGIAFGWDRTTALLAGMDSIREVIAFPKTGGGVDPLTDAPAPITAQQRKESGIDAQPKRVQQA

Row | Compound | Percent Effect
1 | CN(CC1CC1)C(=O)CN(Cc1cccc(O)c1)C1CCC(O)CC1 (stereo unspecified) | -0.296%
2 | c1cnc2c(c1)cc(C1CCOCC1)n2CCN1CCOCC1 | 3.26%
3 | CN(c1cccnn1)C1CCN(C(=O)c2ccc3c(c2)COC3)CC1 | -2.64%
4 | CN(Cc1cn2ccccc2c1C#N)C1CCCN(c2cccnn2)C1 (stereo unspecified) | 0.694%
5 | c1ccc(C2CCCN2Cc2nnnn2C2CC2)cc1 (stereo unspecified) | -2.81%
6 | Cc1ccc(C(=O)N2CCCS2(=O)=O)cc1Cl | -5.6%
7 | Cc1cc(-c2nnc(SCC(=O)O)n2C(C)c2ccccc2)nn1C (stereo unspecified) | 2.15%
8 | O=C(CCc1ccc(Cl)s1)N1CCCC(n2cncn2)C1 (stereo unspecified) | 2.08%
9 | COc1ccc(OCC(=O)NC(C)c2ccc(F)cc2)c(C(=O)O)c1 (stereo unspecified) | 0.691%
10 | Cc1ccoc1C(=O)N1CCOCC2(CCN(c3ncccn3)C2)C1 (stereo unspecified) | 5.74%
11 | CCNC(=O)c1ccoc1CN1c2ccccc2CC1C (stereo unspecified) | 2.94%
12 | O=C(CCc1nccs1)N1CCN(c2ncccn2)CC1 | -0.577%
13 | CCc1nc(C2CCCN2Cc2nccn2Cc2ccccc2)no1 (stereo unspecified) | -2.22%
14 | CNc1cncc(C2CCCN2C(=O)c2ccc3oc(C)cc3c2)n1 (stereo unspecified) | 0.779%
15 | NC(=O)CCOc1nc(-c2ccccc2Cl)no1 | -4.51%
16 | O=C(Nc1cnccn1)[C@H]1COC[C@H]2CN(C3CCCC3)C[C@H]21 | -3.53%
17 | COc1ccc(C(=O)NCCCn2ccnc2)c(OC)n1 | -1.77%
18 | CCOCC(O)CN1CCN(C(=O)c2cnc3n[nH]c(C)c3c2)CC1 (stereo unspecified) | 1.04%
19 | CN1CCCC1c1cccc(Cc2ccccc2F)n1 (stereo unspecified) | -0.581%
20 | Cc1cc(CN(C)C(=O)c2cccc(N3CCCC3=O)c2)no1 | 4.48%
21 | CN1CCN(C(=O)[C@H]2C[C@@H]3CCN(c4ncc(F)cn4)C[C@@H]3O2)CC1 | -1.43%

Source: ChEMBL document CHEMBL3988442, “University of Dundee, Small-Polar-MMV Screening Library” (2021)
